Autofluor counter: flagged as autofluorescent in microsphere protease counterscreen | fluorescence intensity (test concentration not listed) | AID 624483 | actives 3.1% (n = 360,000) | compound autofluorescence counterscreen, microsphere flow cytometry; stronger effect = higher value; in the data active = fluorescence intensity above about 16000; inconclusive = no clear call, values can overlap the other calls
MazEF act: activators of E. coli MazEF toxin-antitoxin RNase, primary screen, biochemical, fluorescence, uHTS | actives 0.32% (n = 350,000) | FAM/BHQ RNA-DNA oligo cleavage fluorescence, 5 h | activation, % at 20 µM | Endoribonuclease toxin MazF (Escherichia coli (strain K12)), P0AE70; in the data active = activation above about 50%
BoNT-F LC inh: BoNT/F light chain protease inhibitors, primary screen, biochemical, flow cytometry, MLPCN library; Botulinum neurotoxin type F light chain protease (Clostridium botulinum); Multiplex microsphere protease cleavage assay; inhibition, % at 10 µM; actives 0.22% (n = 360,000); in the data active = inhibition above about 35%, passing the limit was not always enough; inconclusive = no clear call, values can overlap the other calls
Anthrax LF inh2: Bacillus anthracis LF protease inhibitors, primary screen, biochemical, multiplex microsphere, MLPCN library; multiplex microsphere protease cleavage assay; Lethal factor (Bacillus anthracis), P15917; actives 0.12% (n = 360,000); inhibition, % at 10 µM
BoNT A protease: BoNT/A light chain protease inhibitors, primary screen, biochemical, flow cytometry, MLPCN library; Botulinum neurotoxin type A light chain protease (Clostridium botulinum A str. ATCC 3502); multiplex microsphere protease substrate cleavage; inhibition, % at 10 µM; actives 0.17% (n = 360,000)
Numbers stand for hits. Sampled rows, rich in hits. Any-hit rate of the full collection: about 3.7%. Cut-off read from the data, not from the text of the source, unless noted: active = inhibition above about 30%; inconclusive = no clear call, values can overlap the other calls; inactive = below that.

What do the screens show for `O=C(NCc1cccs1)c1ccc(Cl)s1`?
Autofluor counter: 24555; MazEF act: inactive; BoNT-F LC inh: inactive; Anthrax LF inh2: inactive; BoNT A protease: inactive

What do the screens show for `COC(=O)c1[nH]c2cc(OC)ccc2c1NC(=O)CCN1CCN(c2ccccc2)CC1`?
Autofluor counter: 23523; MazEF act: inactive; BoNT-F LC inh: inactive; Anthrax LF inh2: inactive; BoNT A protease: inactive

How did COc1ccccc1Oc1coc2cc(OC(=O)N3CCOCC3)ccc2c1=O do in these assays?
Autofluor counter: 22043; MazEF act: inactive; BoNT-F LC inh: inactive; Anthrax LF inh2: inactive; BoNT A protease: inactive

How did O=C1OC(Nc2ncccn2)c2ccccc21 (stereo not given) do in these assays?
Autofluor counter: inactive; MazEF act: inactive; BoNT-F LC inh: inactive; Anthrax LF inh2: inactive; BoNT A protease: inactive

How did Cc1ccc(C(=O)CN(C(=O)c2ccc(Cl)c(Cl)c2)N2C(=O)C3CCCCC3C2=O)cc1C (stereo not given) do in these assays?
Autofluor counter: 20975; MazEF act: inactive; BoNT-F LC inh: inactive; Anthrax LF inh2: inactive; BoNT A protease: inconclusive

Results for Nc1cc(SCc2ccc(Cl)cc2Cl)ncn1 ?
Autofluor counter: inactive; MazEF act: 56; BoNT-F LC inh: inactive; Anthrax LF inh2: inactive; BoNT A protease: inactive

How did CCOc1ccc(CC(=O)Nc2sc(Cc3ccccc3)cc2C(N)=O)cc1OCC do in these assays?
Autofluor counter: 17390; MazEF act: inactive; BoNT-F LC inh: inactive; Anthrax LF inh2: inactive; BoNT A protease: inactive

What do the screens show for `Cc1ccc(NC(=O)c2ccc(-n3cccn3)c([N+](=O)[O-])c2)cc1`?
Autofluor counter: 16419; MazEF act: inactive; BoNT-F LC inh: inactive; Anthrax LF inh2: inactive; BoNT A protease: inactive

How did O=C1CC[C@@H](C(=O)O)N1 do in these assays?
Autofluor counter: inactive; MazEF act: inactive; BoNT-F LC inh: inactive; Anthrax LF inh2: inactive; BoNT A protease: inactive

What do the screens show for `O=C1CC(=O)Nc2cc(S(=O)(=O)NCc3cccs3)ccc2N1`?
Autofluor counter: inactive; MazEF act: inactive; BoNT-F LC inh: inactive; Anthrax LF inh2: inactive; BoNT A protease: inactive

Results for CC1(C)CC(=O)c2ccc(OCc3ccc([N+](=O)[O-])cc3)cc2O1 ?
Autofluor counter: inconclusive; MazEF act: inactive; BoNT-F LC inh: inactive; Anthrax LF inh2: inactive; BoNT A protease: inactive

Results for Cc1ccc(C(=O)COC(=O)C2C3C=CC(C3)C2C(=O)OCC(=O)c2ccc(C)c(C)c2)cc1C (stereo not given) ?
Autofluor counter: 22921; MazEF act: inactive; BoNT-F LC inh: inactive; Anthrax LF inh2: inactive; BoNT A protease: inconclusive

What do the screens show for `CCN(CC(=O)Nc1c(F)cccc1F)C(=O)Cn1c(=O)cnc2ccccc21`?
Autofluor counter: inactive; MazEF act: inactive; BoNT-F LC inh: inactive; Anthrax LF inh2: inactive; BoNT A protease: inactive

How did COC(=O)C[C@@H]1C[C@H]2c3cc(NS(C)(=O)=O)ccc3O[C@H]2[C@H](CO)O1 do in these assays?
Autofluor counter: inactive; MazEF act: inactive; BoNT-F LC inh: inactive; Anthrax LF inh2: inactive; BoNT A protease: inactive

Results for Cc1ccc(-c2cc(C(=O)N3CCN(C(=O)c4ccco4)CC3)no2)cc1 ?
Autofluor counter: 20055; MazEF act: inactive; BoNT-F LC inh: inactive; Anthrax LF inh2: inactive; BoNT A protease: inactive

Results for COc1cc(-c2nnc(-c3ccccc3)o2)cc(OC)c1OC ?
Autofluor counter: inactive; MazEF act: inactive; BoNT-F LC inh: inactive; Anthrax LF inh2: inactive; BoNT A protease: inactive

How did CCc1cc(C(=O)Nc2ccccc2)cs1 do in these assays?
Autofluor counter: 16734; MazEF act: inactive; BoNT-F LC inh: inactive; Anthrax LF inh2: inactive; BoNT A protease: inactive

Results for O=C(NC1CCCCCC1)c1[nH]c(C(F)(F)F)nc1-c1ccccc1 ?
Autofluor counter: inactive; BoNT-F LC inh: inactive; Anthrax LF inh2: inactive; BoNT A protease: inactive

What do the screens show for `CCOC(=O)N1CCN(c2nc3ccccn3c(=O)c2C=O)CC1`?
Autofluor counter: inactive; MazEF act: inactive; BoNT-F LC inh: inactive; Anthrax LF inh2: inactive; BoNT A protease: inactive

How did Cc1cc(C(=O)Nc2nc3c(s2)CCCC3)cs1 do in these assays?
Autofluor counter: 16226; MazEF act: inactive; BoNT-F LC inh: inactive; Anthrax LF inh2: inactive; BoNT A protease: inactive

How did CNc1nnc(-c2ccncc2)s1 do in these assays?
Autofluor counter: 16766; MazEF act: inactive; BoNT-F LC inh: inactive; Anthrax LF inh2: inactive; BoNT A protease: inactive

Results for CC1(C(=O)Nc2ccc3c(c2)OCCO3)CCN1C(=O)Cc1ccc(-c2ccccc2)cc1 (stereo not given) ?
Autofluor counter: inactive; BoNT-F LC inh: inactive; Anthrax LF inh2: inactive; BoNT A protease: inactive

Results for O=C1C(Cc2ccc(Br)cc2)SC(=Nc2ccccc2)N1c1ccccc1 (stereo not given) ?
Autofluor counter: inactive; MazEF act: inactive; BoNT-F LC inh: 36; Anthrax LF inh2: inactive; BoNT A protease: inactive

Results for Cc1cc2nc(C3CCCCC3)c(CC(C)(C)C)n2c(C)c1Br ?
Autofluor counter: inactive; BoNT-F LC inh: inactive; Anthrax LF inh2: inactive; BoNT A protease: inactive

How did COc1ccc(C(=O)N2CCN(S(=O)(=O)c3ccc(F)cc3)CC2)cc1OC do in these assays?
Autofluor counter: inactive; MazEF act: inactive; BoNT-F LC inh: inactive; Anthrax LF inh2: inactive; BoNT A protease: inactive

Results for COc1ccc(C(=O)N2CCN(c3nnnn3-c3ccccc3)CC2)cc1OC ?
Autofluor counter: 23177; MazEF act: inactive; BoNT-F LC inh: inactive; Anthrax LF inh2: inactive; BoNT A protease: inactive

Results for CCOc1ccc2oc(C(=O)N3CCN(c4ccccn4)CC3)c(C)c2c1 ?
Autofluor counter: inactive; MazEF act: inactive; BoNT-F LC inh: inactive; Anthrax LF inh2: inactive; BoNT A protease: inactive

How did Cc1ccc([N+](=O)[O-])cc1NC(=O)CCCOc1ccccc1 do in these assays?
Autofluor counter: 16846; MazEF act: inactive; BoNT-F LC inh: inactive; Anthrax LF inh2: inactive; BoNT A protease: inactive

How did Cc1sc2ncnc(SCC(=O)NC3CCCC3)c2c1C do in these assays?
Autofluor counter: inactive; MazEF act: inactive; BoNT-F LC inh: inactive; Anthrax LF inh2: inactive; BoNT A protease: inactive

Results for CCCCn1c(O)c2n(c1=O)Cc1ccccc1N=C2c1ccc(OC)cc1 ?
Autofluor counter: inactive; BoNT-F LC inh: inactive; Anthrax LF inh2: inactive; BoNT A protease: inactive

How did CC(C)C(=O)Nc1nc(-c2ccccc2)ns1 do in these assays?
Autofluor counter: 22460; MazEF act: inactive; BoNT-F LC inh: inactive; Anthrax LF inh2: inactive; BoNT A protease: inconclusive

Results for CC(C)(C)NC(=O)CN(C(=O)CS(=O)CC(=O)Nc1ccc(F)cc1)c1ccc(Cl)cc1 (stereo not given) ?
Autofluor counter: 20135; MazEF act: inactive; BoNT-F LC inh: inactive; Anthrax LF inh2: inactive; BoNT A protease: inconclusive

How did COc1ccc(OC)c(S(=O)(=O)NCc2cccnc2)c1 do in these assays?
Autofluor counter: inactive; MazEF act: inactive; BoNT-F LC inh: inactive; Anthrax LF inh2: inactive; BoNT A protease: inactive

Compound activity: PubChem BioAssay, several laboratories
